Assay results from PubChem BioAssay (EPA / NIEHS).
Values joined by “and” are separate entries in the source; they are usually repeats but may differ in a detail not shown here. Identical values can stand only once. Results filed as inconclusive are left out. Where a structure was tested more than once in an assay, its records may differ in their call. Active and inactive are the calls of the source. The calls were made as follows: active = hit-call score of the fitted dose curve at least 0.9, where 1 is the maximum; inconclusive = response in the unintended direction; inactive = score below 0.9.

Biological target: Retinoic acid receptor RXR-alpha (Homo sapiens) (UniProt P19793)
Assay: OT_NURR1_NURR1RXRa_0480: Odyssey Thera (OT) 8-hour HEK293T Protein Complementation Assay for Nurr1/retinoid X receptor (RXR) (AID 2283385)
Procedure: OT_NURR1_NURR1RXRa_0480 is a cell-based assay that uses HEK293T, a human kidney cell line, with measurements taken at 8 hours after chemical dosing in a 384-well plate.OT_NURR1_NURR1RXRa_0480 is one of one assay component(s) measured or calculated from the OT_NURR1_NURR1RXRa_0480 assay. It is designed to make measurements of protein fragment complementation, a form of binding reporter, as detected with fluorescence intensity signals by Protein-fragment Complementation technology.Data from the assay component OT_NURR1_NURR1RXRa_0480 was analyzed into 1 assay endpoint. This assay endpoint, OT_NURR1_NURR1RXRa_0480, was analyzed in the positive analysis fitting direction relative to DMSO as the negative control and baseline of activity. Using a type of binding reporter, measures of receptor for gain-of-signal activity can be used to understand the binding at the pathway-level as they relate to the gene RXRA. Furthermore, this assay endpoint can be referred to as a primary readout, because the performed assay has only produced 1 assay endpoint. To generalize the intended target to other relatable targets, this assay endpoint is annotated to the nuclear receptor intended target family, where the subfamily is non-steroidal.
Protein-fragment complementation assay, or PCA, is a method for the identification and quantification of protein-protein interactions. In the PCA, the proteins of interest ("bait" and "prey") are each covalently linked to fragments of a third protein (e.g. DHFR, which acts as a "reporter"). Interaction between the bait and the prey proteins brings the fragments of the reporter protein in close proximity to allow them to form a functional reporter protein whose activity can be measured.

Sequence of Retinoic acid receptor RXR-alpha (Homo sapiens) (P19793 whole entry, looked up): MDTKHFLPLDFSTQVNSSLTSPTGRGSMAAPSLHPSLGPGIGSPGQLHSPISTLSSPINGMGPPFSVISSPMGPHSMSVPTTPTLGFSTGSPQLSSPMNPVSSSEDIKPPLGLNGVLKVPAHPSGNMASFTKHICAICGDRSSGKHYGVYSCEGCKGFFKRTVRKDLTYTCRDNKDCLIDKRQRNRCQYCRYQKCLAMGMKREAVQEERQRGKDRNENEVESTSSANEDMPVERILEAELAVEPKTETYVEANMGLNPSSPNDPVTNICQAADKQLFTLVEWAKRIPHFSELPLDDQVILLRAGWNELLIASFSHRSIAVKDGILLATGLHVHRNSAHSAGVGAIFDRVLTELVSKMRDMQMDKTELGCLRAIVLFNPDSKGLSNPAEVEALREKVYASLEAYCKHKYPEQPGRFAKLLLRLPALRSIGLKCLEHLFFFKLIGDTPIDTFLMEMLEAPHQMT

Compound	outcome	AC50
CO[C@@H]1COCC[C@@H]1N[C@@H]1CC[C@@](C(=O)N2CCc3ncc(C(F)(F)F)cc3C2)(C(C)C)C1	inactive	
C=CCc1ccc(OC)c(OC)c1	inactive	
CCCCCCCC(=O)OC	inactive	
CC(C)COC(=O)CCCCC(=O)OCC(C)C	inactive	
CCCCc1nc2cccnc2n1Cc1ccc(-c2ccccc2-c2nnn[nH]2)cc1		15.4 µM (active)
CCCCCCCCCCCCCCCCO	inactive	
C=CCCCCCCCCCCCC	inactive	
CC(C)(C)c1ccccc1	inactive	
NCCOCCOCCN	inactive	
COC(=O)CCC(=O)OC	inactive	
CCCCC(CC)CO (stereo not given)	inactive	
O=C1NC(=O)C(c2ccccc2)(c2ccccc2)N1	inactive	
OCC(CO)n1cnc(-c2ccc(F)cc2)c1-c1ccnc(Oc2ccccc2)n1	inactive	
CCN(CC)CCOc1ccc(C(=C(Cl)c2ccccc2)c2ccccc2)cc1		9.55 µM (active)
C/C=C/c1ccc(OC)cc1	inactive	
O=C1O[C@H]([C@H](O)CO)C(O)=C1O	inactive	
O=C(O)c1[nH]n(-c2ccc(S(=O)(=O)O)cc2)c(=O)c1N=Nc1ccc(S(=O)(=O)O)cc1	inactive	
Oc1ccc(O)cc1	inactive	
CN(C)CCCN(C)CCCN(C)C	inactive	

Compound	outcome	AC50
Cc1ccc(C(C)(C)C)c(O)c1	inactive	75 µM (active)
CN(C)C(=O)NC1(c2ccccc2)CCN(CCC[C@]2(c3ccc(Cl)c(Cl)c3)CCCN(C(=O)c3ccccc3)C2)CC1	inactive	19.3 µM (active)
O=C(Oc1ccccc1)c1cccc(C(=O)Oc2ccccc2)c1		75.2 µM (active) and 79.8 µM (active)
CC(=O)O[C@]1(C(C)=O)CC[C@H]2[C@@H]3C=C(Cl)C4=CC(=O)[C@@H]5C[C@@H]5[C@]4(C)[C@H]3CC[C@@]21C		28 µM (active)
CCCC(=O)O	inactive	
CC1=C(C)S(=O)(=O)CCS1(=O)=O	inactive	
O=C1c2c(O)cccc2Cc2cccc(O)c21	inactive	
Oc1ccccc1O	inactive	
CN(C)C(=O)NC1(c2ccccc2)CCN(CC[C@@]2(c3ccc(F)c(F)c3)CN(C(=O)c3ccccc3)CCO2)CC1	inactive	
NC(=Nc1ccccc1)Nc1ccccc1		5.14 µM (active) and 12.2 µM (active)
CCCCCCC(C=O)=Cc1ccccc1		73.4 µM (active)
CC(C)NCC(O)c1ccc(O)c(O)c1 (stereo not given)		0.03 µM (active)
CC(COCC(C)OC(=O)c1ccccc1)OC(=O)c1ccccc1 (stereo not given)	inactive	
CC(=O)S[C@H](C(=O)N[C@H]1Cc2ccccc2[C@H]2CCC[C@@H](C(=O)O)N2C1=O)C(C)C	inactive	
CSc1ccc(Oc2ccc(S(N)(=O)=O)cc2CN(C)C)cc1C	inactive	50 µM (active)
CCCCCCC(CCCCCCCCCCC(=O)OCC(COC(C)=O)OC(C)=O)OC(C)=O (stereo not given)	inactive	
COC(=O)CCCC(=O)OC	inactive	
CCOCCOCCO	inactive	
